# Values joined by “and” are separate entries in the source; they are usually repeats but may differ in a detail not shown here. Equal entries are not always repeated. Results filed as inconclusive are left out. For some of these results: Measured potencies and affinities stand elsewhere. Active and inactive are the calls of the source. Unless noted, no rule for the calls is given here.
# What was measured:
# [1] = molecular target: ATP-dependent translocase ABCB1 (Homo sapiens) (UniProt P08183); assay: MDR1 (ABCB1) efflux transporter inhibition, cell-based (AID 377; in the data active = fluorescence slope change above about 50%); conditions: MDR1-expressing cells, fluorescent substrate accumulation slope; stronger effect = higher value; concentration not given here
# Sequence of ATP-dependent translocase ABCB1 (Homo sapiens) (P08183 whole entry, looked up): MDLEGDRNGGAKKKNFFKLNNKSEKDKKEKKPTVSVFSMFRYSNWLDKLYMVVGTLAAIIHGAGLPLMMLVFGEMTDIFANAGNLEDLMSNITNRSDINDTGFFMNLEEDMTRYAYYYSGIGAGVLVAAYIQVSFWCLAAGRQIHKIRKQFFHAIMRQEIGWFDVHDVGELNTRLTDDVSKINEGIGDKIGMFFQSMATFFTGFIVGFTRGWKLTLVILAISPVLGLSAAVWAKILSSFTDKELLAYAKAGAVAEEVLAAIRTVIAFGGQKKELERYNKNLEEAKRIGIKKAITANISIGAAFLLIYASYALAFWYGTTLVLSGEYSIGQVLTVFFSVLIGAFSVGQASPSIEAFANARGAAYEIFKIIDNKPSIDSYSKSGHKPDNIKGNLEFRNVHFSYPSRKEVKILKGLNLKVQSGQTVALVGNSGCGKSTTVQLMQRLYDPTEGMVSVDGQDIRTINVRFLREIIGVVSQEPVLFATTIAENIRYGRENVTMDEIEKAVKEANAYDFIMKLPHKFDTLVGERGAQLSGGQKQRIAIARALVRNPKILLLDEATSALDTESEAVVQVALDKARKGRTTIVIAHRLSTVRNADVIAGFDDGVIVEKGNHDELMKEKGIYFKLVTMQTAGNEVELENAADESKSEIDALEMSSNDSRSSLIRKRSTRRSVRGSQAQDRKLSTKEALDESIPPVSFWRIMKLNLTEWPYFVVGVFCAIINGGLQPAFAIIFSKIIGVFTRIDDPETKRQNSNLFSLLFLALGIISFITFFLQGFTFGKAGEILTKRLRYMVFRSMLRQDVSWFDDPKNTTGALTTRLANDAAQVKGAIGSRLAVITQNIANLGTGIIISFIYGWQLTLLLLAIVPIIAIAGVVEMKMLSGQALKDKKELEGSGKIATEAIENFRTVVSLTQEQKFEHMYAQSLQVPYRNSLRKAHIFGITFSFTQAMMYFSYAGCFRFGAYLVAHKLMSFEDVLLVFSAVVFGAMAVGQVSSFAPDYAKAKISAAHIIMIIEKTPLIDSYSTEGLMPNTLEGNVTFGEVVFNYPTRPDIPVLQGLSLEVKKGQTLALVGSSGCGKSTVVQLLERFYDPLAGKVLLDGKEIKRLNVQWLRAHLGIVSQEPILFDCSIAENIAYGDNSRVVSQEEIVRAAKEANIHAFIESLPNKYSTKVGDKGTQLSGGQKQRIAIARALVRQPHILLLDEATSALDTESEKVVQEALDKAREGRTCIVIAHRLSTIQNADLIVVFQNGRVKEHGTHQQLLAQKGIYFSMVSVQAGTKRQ
# [2] = circadian clock period modulators, cell-based, LOPAC library, luminescence reporter (AID 2774); conditions: circadian reporter cells, at 7 µM, actives lie on both sides;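 also: values are relative to mean of DMSO wells on each plate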
# [3] = system: Neuropilin-2 / VEGF-C interaction (human); assay: inhibitors of NRP2–VEGF-C binding, biochemical, microplate binding format, z-score (AID 743281); conditions: microplate NRP2/VEGF-C binding assay; stronger effect = lower value
# [4] = system: Aerobactin synthetase IucA (Klebsiella pneumoniae); assay: IucA aerobactin synthetase inhibitors, biochemical, Tocris library, absorbance (AID 1345561); conditions: purified IucA enzyme assay, absorbance (OD) read-out; stronger effect = lower value;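 tested at 8 µM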;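 also: 100% = enzyme without compound and 0% = no enzyme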
# [5] = inhibitors of Cryptococcus chitosan production, flow cytometry, Cibacron Brilliant Red staining (AID 1347148); conditions: Cryptococcus neoformans chitosan, stronger effect = lower value; at 99.1 µM unless noted;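 also: compound exposure lasted three days at 37 degrees C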
# [6] = antimalarial activity against Dd2 strain (AID 2302;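 active = growth inhibition above 50% at the single 2 µM test dose, taken to imply half-maximal potency below 2 µM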;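 also: 0% = DMSO untreated growth and 100% = chloroquine plus artemisinin killed control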); conditions: P. falciparum Dd2 in RBCs, LDH growth readout, 72 h; at 2 µM; stronger effect = higher value
# [7] = molecular target: L-lactate dehydrogenase (Plasmodium falciparum (isolate CDC / Honduras)) (UniProt Q27743); assay: PfLDH activity inhibition – cell lysate, 3D7 strain, counter-screen for P. falciparum growth inhibition project (AID 2304);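 also: 0% = vehicle and 100% = reference inhibitor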; conditions: P. falciparum 3D7 crude extract, LDH APAD/NBT absorbance; at 2 µM; stronger effect = higher value
# Sequence of L-lactate dehydrogenase (Plasmodium falciparum (isolate CDC / Honduras)) (Q27743 whole entry, looked up): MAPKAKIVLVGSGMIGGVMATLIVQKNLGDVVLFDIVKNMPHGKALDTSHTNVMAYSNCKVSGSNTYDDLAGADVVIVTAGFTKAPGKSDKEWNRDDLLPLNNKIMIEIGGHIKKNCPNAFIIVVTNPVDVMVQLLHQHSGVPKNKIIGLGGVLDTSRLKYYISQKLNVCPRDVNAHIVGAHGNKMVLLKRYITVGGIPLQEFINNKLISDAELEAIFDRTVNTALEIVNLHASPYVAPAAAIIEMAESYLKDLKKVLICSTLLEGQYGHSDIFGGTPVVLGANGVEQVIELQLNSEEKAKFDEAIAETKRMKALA
# [8] = inhibition of 3D7 malaria parasite growth – strain 3D7 (AID 2306);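 also: 0% = DMSO wells and 100% = chloroquine plus artemisinin control wells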; conditions: P. falciparum 3D7 erythrocytic growth, LDH absorbance, 72 h; at 2 µM; stronger effect = higher value
# [9] = molecular target: Calcium-dependent protein kinase 1 (Plasmodium falciparum (isolate 3D7)) (UniProt P62344); assay: PfCDPK1 kinase inhibitors, biochemical, TCAMS library (AID 1159585; cut-off not given, nearly all actives have IC50 up to about 0.98 µM;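 also: inhibitors leave more ATP so luminescence rises with inhibition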); conditions: recombinant PfCDPK1, Kinase-Glo ATP depletion luminescence
# Sequence of Calcium-dependent protein kinase 1 (Plasmodium falciparum (isolate 3D7)) (P62344 whole entry, looked up): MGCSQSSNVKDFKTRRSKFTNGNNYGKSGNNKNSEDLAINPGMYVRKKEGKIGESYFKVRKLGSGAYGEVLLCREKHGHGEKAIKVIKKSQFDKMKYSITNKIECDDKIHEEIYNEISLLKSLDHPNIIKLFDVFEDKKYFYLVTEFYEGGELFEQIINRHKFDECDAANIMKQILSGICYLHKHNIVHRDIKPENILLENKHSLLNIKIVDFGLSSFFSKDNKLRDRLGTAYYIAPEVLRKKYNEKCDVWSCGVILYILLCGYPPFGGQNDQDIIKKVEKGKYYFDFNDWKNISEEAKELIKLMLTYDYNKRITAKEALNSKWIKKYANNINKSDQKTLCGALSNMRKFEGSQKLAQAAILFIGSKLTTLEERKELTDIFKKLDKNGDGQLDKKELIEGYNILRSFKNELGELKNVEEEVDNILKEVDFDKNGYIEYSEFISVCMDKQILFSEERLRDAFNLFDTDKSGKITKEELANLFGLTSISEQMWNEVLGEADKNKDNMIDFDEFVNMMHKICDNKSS
# [10] = molecular target: Plasmodium falciparum protein kinase 6 (PK6, PF3D7_1337100) (UniProt Q8IDW1); assay: PfPK6 kinase inhibitors, biochemical, TCAMS library (AID 1159586); conditions: recombinant PfPK6, Kinase-Glo ATP depletion luminescence
# Sequence of Plasmodium falciparum protein kinase 6 (PK6, PF3D7_1337100) (Q8IDW1 1-305): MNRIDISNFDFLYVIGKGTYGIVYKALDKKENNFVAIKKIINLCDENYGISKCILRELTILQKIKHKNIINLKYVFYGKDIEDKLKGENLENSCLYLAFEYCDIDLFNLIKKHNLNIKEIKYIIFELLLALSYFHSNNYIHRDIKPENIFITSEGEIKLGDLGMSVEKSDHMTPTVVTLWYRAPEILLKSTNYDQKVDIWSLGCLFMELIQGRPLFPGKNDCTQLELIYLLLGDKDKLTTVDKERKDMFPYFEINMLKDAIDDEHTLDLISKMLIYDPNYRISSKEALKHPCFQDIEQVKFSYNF
# [11] = molecular target: Protein kinase 7 (PK7), Plasmodium falciparum 3D7 (PF3D7_0213400) (UniProt Q7YTF7); assay: inhibition of Plasmodium PK7 catalytic activity – biochemical, TCAMS antimalarial set, Kinase-Glo luminescence (AID 1159587); conditions: recombinant PfPK7, Kinase-Glo ATP depletion luminescence
# Sequence of Protein kinase 7 (PK7), Plasmodium falciparum 3D7 (PF3D7_0213400) (Q7YTF7 1-343): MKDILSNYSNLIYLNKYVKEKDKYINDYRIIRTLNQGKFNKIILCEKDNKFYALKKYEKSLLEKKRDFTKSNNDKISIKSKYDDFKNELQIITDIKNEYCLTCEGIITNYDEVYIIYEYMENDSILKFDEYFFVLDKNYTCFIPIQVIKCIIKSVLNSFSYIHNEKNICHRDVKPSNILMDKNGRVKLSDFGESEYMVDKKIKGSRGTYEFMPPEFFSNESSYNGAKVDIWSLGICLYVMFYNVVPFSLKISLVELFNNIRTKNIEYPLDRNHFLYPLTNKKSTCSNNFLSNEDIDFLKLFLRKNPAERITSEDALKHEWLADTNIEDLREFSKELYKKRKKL
# [12] = growth inhibition of DIPG glioma cells, dose response, cell-based, SU-DIPG-XIII, MIPE5.0, CellTiter-Glo, qHTS (AID 1347064; cut-off not given, nearly all actives have AC50 up to about 23 µM;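 as to AC50: cells exposed to compound for 48 hours before the viability read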); conditions: SU-DIPG-XIII viability, CellTiter-Glo ATP luminescence
# [13] = CRL2098 osteosarcoma cell growth inhibition, synergistic combos for chromothripsis tumors, BGB or cisplatin IC20 combos (AID 1671454; in the data active = inhibition above about 80%;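 also: cells exposed for 96 h before readout; 0% = vehicle DMSO and 100% = killing by high DMSO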); conditions: CRL2098 osteosarcoma cells, drug combinations, stronger effect = higher value
# [14] = HD-MB03 medulloblastoma cell growth inhibition, synergistic combos for chromothripsis tumors, BGB or cisplatin IC20 combos (AID 1671455; in the data active = inhibition above about 83%;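 also: 0% = vehicle DMSO and 100% = high DMSO as cytotoxic control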); conditions: HD-MB03 medulloblastoma cells, stronger effect = higher value
# [15] = UWB1.289 ovarian carcinoma cell growth inhibition, synergistic combos for chromothripsis tumors, BGB or cisplatin combos (AID 1671456; in the data active = inhibition above about 80%;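 also: cells exposed to compound for four days; 0% = vehicle DMSO and 100% = killing by high DMSO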); conditions: UWB1.289 ovarian carcinoma cells, stronger effect = higher value
# [16] = LFS_MB_2R medulloblastoma cell growth inhibition, synergistic combos for chromothripsis tumors, cisplatin combos (AID 1671457; in the data active = inhibition above about 80%;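 also: cells exposed to compound for four days before readout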); conditions: LFS_MB_2R medulloblastoma cells, stronger effect = higher value
# [17] = UWB1.289_BRCA1 ovarian cancer growth, cell-based, BGB or cisplatin combinations (AID 1671459; in the data active = inhibition above about 80%); conditions: UWB1.289 BRCA1 ovarian carcinoma, drug combinations, stronger effect = higher value
# [18] = human astrocyte viability loss, single and combined drugs, cytotoxicity control for chromothriptic childhood tumor combination screen, cell-based, BGB or cisplatin IC20 combos (AID 1671460; in the data active = inhibition above about 80%;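 also: cells exposed to compounds for 96 hours before viability readout; 0% = vehicle and 100% = killing control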); conditions: Human astrocytes, drug combinations, stronger effect = higher value
# [19] = liver-stage malaria parasite growth inhibition, primary screen, cell-based, HepG2, luciferase luminescence, HepG2 viability (AID 624349; in the data active = parasite load remaining mostly below about 12%, no sharp cut-off; inactive = mostly above about 10%;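 also: 100% = mean of DMSO negative control wells on the same plate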); conditions: P. berghei liver stage in HepG2, luciferase luminescence, concentration not given here; parasite load remaining: stronger effect = lower value; viability: measured here: HepG2 viability without parasites
# [20] = modifiers of HSF1 nuclear foci, imaging, Selleck Cancer Library (AID 1347162; in the data active = plate-normalised HSF1 focus index below about 0.46); conditions: human cells, at 10 µM; SSMD: measured here: HSF1 foci SSMD mean; cell count: measured here: cell number; plate-normalised HSF1 focus index: stronger effect = lower value
compound,measurement,setting,value
Clc1cccc(Cl)c1NC1=NCCN1,fluorescence slope change,[1],110% (active)
same,period change,[2],0.005 h (inactive)
same,z-score,[3],0.177 (inactive)
same,remaining activity,[4],106% (inactive)
same,fold fluorescence,[5],4.6 [at 217.3 µM] (inactive)
CCN(CC)CCCC(C)Nc1c2ccc(Cl)cc2nc2ccc(OC)cc12 (stereo unspecified),fluorescence slope change,[1],75.1% (active)
same,growth inhibition,[6],101% (active)
same,inhibition,[7],0% (inactive)
same,growth inhibition,[8],101% (active)
same,period change,[2],0.21 h (inactive)
same,outcome,[9],inactive
same,outcome,[10],inactive
same,outcome,[11],inactive
same,AC50,[12],8.33 µM (active)
same,inhibition,[13]; at 0.5 µM,-21.4% (inactive)
same,inhibition,"[13]; measured here: combination with BGB at IC20, at 0.5 µM",-24.3%
same,inhibition,"[13]; measured here: combination with cisplatin at IC20, at 0.5 µM",-28%
same,inhibition,[14]; at 0.5 µM,0.06% (inactive)
same,inhibition,"[14]; measured here: combo with BGB at IC20, at 0.5 µM",19%
same,inhibition,"[14]; measured here: combo with cisplatin at IC20, at 0.5 µM",-11.8%
same,inhibition,[15]; at 0.5 µM,5.88% (inactive)
same,inhibition,"[15]; measured here: inhibition with BGB combination, at 0.05 µM",-7.63%
same,inhibition,"[15]; measured here: inhibition with cisplatin combination, at 0.05 µM",-3.99%
same,inhibition,[16]; at 0.5 µM,2.36% (inactive)
same,inhibition,"[16]; measured here: combination with cisplatin, at 0.5 µM",15%
same,inhibition,"[16]; measured here: combination with cisplatin, at 5 µM",96.1%
same,inhibition,"[17]; BGB combination, concentration series, at 5 µM",103%
same,inhibition,[17]; at 0.5 µM,1.64% (inactive)
same,inhibition,"[17]; cisplatin combination, concentration series, at 5 µM",117%
same,inhibition,[18]; at 0.5 µM,-27.9% (inactive)
same,inhibition,"[18]; measured here: combo with BGB IC20, at 0.5 µM",-30.9%
same,inhibition,"[18]; measured here: combo with cisplatin IC20, at 0.5 µM",-37.3%
CCN(CC)CCCC(C)Nc1ccnc2cc(Cl)ccc12 (stereo unspecified),fluorescence slope change,[1],-4.1% (inactive)
same,growth inhibition,[6],96% (active)
same,inhibition,[7],-1% (inactive)
same,growth inhibition,[8],100% (active)
same,period change,[2],0.02 h (inactive)
same,outcome,[9],inactive
same,outcome,[10],inactive
same,outcome,[11],inactive
same,outcome,[12],inactive
CC1=C(CC(=O)O)c2cc(F)ccc2/C1=C\c1ccc(S(C)=O)cc1 (stereo unspecified),period change,[2],0.265 h (inactive)
same,remaining activity,[4],115% (inactive)
Cc1noc(NS(=O)(=O)c2ccc(N)cc2)c1C,remaining activity,[4],91.4% (inactive)
CC[C@H](C)C(=O)O[C@H]1C[C@@H](C)C=C2C=C[C@H](C)[C@H](CC[C@@H]3C[C@@H](O)CC(=O)O3)[C@H]21,fluorescence slope change,[1],166% (active)
same,remaining activity,[4],113% (inactive)
same,fold fluorescence,[5],4.35 [at 123.6 µM] (inactive)
Oc1ccc(/C=C/c2cc(O)cc(O)c2)cc1,fluorescence slope change,[1],28.4% (inactive)
same,period change,[2],-0.215 h (inactive)
same,z-score,[3],-0.145 (inactive)
same,remaining activity,[4],117% (inactive)
same,outcome,[12],inactive
same,fold fluorescence,[5],7.05 [at 219.1 µM] (inactive)
CC(C)NCC(O)c1ccc(O)c(O)c1 (stereo unspecified),period change,[2],-0.07 hour (inactive) and 0.21 hour (inactive)
same,remaining activity,[4],108% (inactive)
same,outcome,[12],inactive
NC12CC3CC(CC(C3)C1)C2,growth inhibition,[6],-1% (inactive)
same,inhibition,[7],-7% (inactive)
same,growth inhibition,[8],98% (active)
same,period change,[2],-0.05 h (inactive)
same,outcome,[9],inactive
same,outcome,[10],inactive
same,outcome,[11],inactive
same,outcome,[12],inactive
same,fold fluorescence,[5],3.81 [at 330.6 µM] (inactive)
CCC1(c2ccccc2)C(=O)NCNC1=O,period change,[2],-0.19 h (inactive)
same,remaining activity,[4],91.8% (inactive)
same,outcome,[12],inactive
c1ccc(CC2=NCCN2)cc1,growth inhibition,[6],0% (inactive)
same,inhibition,[7],-3% (inactive)
same,growth inhibition,[8],94% (active)
same,outcome,[9],inactive
same,outcome,[10],inactive
same,outcome,[11],inactive
c1ccc([C@H]2CN3CCSC3=N2)cc1,fluorescence slope change,[1],63.5% (active)
same,growth inhibition,[6],1% (inactive)
same,inhibition,[7],5% (inactive)
same,growth inhibition,[8],93% (active)
same,period change,[2],-0.17 h (inactive)
same,outcome,[9],inactive
same,outcome,[10],inactive
same,outcome,[11],inactive
same,outcome,[12],inactive
CCOC(=O)[C@H](CCc1ccccc1)N[C@H]1CCc2ccccc2N(CC(=O)O)C1=O,parasite load remaining,[19],126% (inactive) and 36.1% (inactive) and 94.6% (inactive)
same,viability,[19],90.1% and 91.8% and 66.1%
same,z-score,[3],-0.908 (inactive)
same,remaining activity,[4],104% (inactive)
same,outcome,[12],inactive
CC[C@H]1CN2CCc3cc(OC)c(OC)cc3[C@@H]2C[C@@H]1C[C@H]1NCCc2cc(OC)c(OC)cc21,growth inhibition,[6],99% (active)
same,inhibition,[7],-3% (inactive)
same,growth inhibition,[8],101% (active)
same,period change,[2],0 h (inactive)
same,parasite load remaining,[19],-66.8% (active)
same,viability,[19],76.3%
same,outcome,[9],inactive
same,outcome,[10],inactive
same,outcome,[11],inactive
same,AC50,[12],0.166 µM (active)
O=C1CCC(N2C(=O)c3ccccc3C2=O)C(=O)N1 (stereo unspecified),fluorescence slope change,[1],58.2% (active)
same,period change,[2],0.105 h (inactive)
same,remaining activity,[4],108% (inactive)
same,fold fluorescence,[5],3.34 [at 193.6 µM] (inactive)
CN1C(C(=O)Nc2ccccn2)=C(O)c2ccccc2S1(=O)=O,period change,[2],-0.07 h (inactive)
same,z-score,[3],-1.26 (inactive)
same,remaining activity,[4],127% (inactive)
same,outcome,[12],inactive
same,fold fluorescence,[5],4.04 [at 150.9 µM] (inactive)
CCCCCN=C(N)N/N=C/c1c[nH]c2ccc(OC)cc12,growth inhibition,[6],2% (inactive)
same,inhibition,[7],-6% (inactive)
same,growth inhibition,[8],86% (active)
same,parasite load remaining,[19],142% (inactive) and 119% (inactive)
same,viability,[19],84.9% and 86.2%
same,outcome,[3],inactive
same,outcome,[9],inactive
same,outcome,[10],inactive
same,outcome,[11],inactive
same,AC50,[12],13.2 µM (active)
CCC(C)(C)C(=O)O[C@H]1C[C@@H](C)C=C2C=C[C@H](C)[C@H](CC[C@@H]3C[C@@H](O)CC(=O)O3)[C@H]21,remaining activity,[4],114% (inactive)
same,SSMD,[20],1.41
same,cell count,[20],7420
same,plate-normalised HSF1 focus index,[20],1.09 (inactive)

# — PubChem BioAssay
